The record followed here is article PMC7862700, “An all-to-all approach to the identification of sequence-specific readers for epigenetic DNA modifications on cytosine”.

Assay in all cases: DAPPL (digital affinity profiling via proximity ligation, sequencing); 10 mM Tris-HCl pH 7.5, 50 mM NaCl, 1 mM DTT, 4% glycerol, room temperature, 30 min; GST-TFs on glutathione beads, 16-mer random dsDNA library, 0.1% formaldehyde crosslink after washing; high values mean tight binding
The target of one test is T1, FLI1 (Homo sapiens, UniProt Q01543 1-452).
T1 sequence: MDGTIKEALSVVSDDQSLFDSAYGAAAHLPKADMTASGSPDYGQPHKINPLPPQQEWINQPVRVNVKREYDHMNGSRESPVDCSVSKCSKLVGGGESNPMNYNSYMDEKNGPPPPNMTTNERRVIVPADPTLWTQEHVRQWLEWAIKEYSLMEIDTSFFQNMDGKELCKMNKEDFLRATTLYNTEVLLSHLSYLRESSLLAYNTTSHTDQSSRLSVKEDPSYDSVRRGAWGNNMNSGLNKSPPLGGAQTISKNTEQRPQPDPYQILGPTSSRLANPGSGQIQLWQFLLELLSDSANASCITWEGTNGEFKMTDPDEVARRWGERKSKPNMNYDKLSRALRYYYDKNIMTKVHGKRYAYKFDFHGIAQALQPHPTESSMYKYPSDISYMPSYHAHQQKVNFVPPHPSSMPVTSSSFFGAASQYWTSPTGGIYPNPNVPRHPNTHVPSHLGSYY
Particulars: protein: recombinant; tags: N-terminal GST; dsDNA, one strand shown. The essentials:
(§1)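 After expression in yeast as GST fusions, human transcription factors were bound to glutathione beads, DNA-barcoded and mixed with a tag-only sample. The pools were incubated with 200 nmole of a 16-mer random double-stranded DNA library in Tris/NaCl/DTT/glycerol buffer (30 min, room temperature), washed and crosslinked with 0.1% formaldehyde. Proximity ligation with BsaI/T4 ligase ran for 1 h at 37 °C, before PCR amplification and sequencing on an Illumina NextSeq500. Binding signal is a hexamer's read frequency for a factor divided by its frequency for the tag-only sample.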

Another test deals with T2, ELK1 (Homo sapiens, UniProt P19419 1-428).
T2 sequence: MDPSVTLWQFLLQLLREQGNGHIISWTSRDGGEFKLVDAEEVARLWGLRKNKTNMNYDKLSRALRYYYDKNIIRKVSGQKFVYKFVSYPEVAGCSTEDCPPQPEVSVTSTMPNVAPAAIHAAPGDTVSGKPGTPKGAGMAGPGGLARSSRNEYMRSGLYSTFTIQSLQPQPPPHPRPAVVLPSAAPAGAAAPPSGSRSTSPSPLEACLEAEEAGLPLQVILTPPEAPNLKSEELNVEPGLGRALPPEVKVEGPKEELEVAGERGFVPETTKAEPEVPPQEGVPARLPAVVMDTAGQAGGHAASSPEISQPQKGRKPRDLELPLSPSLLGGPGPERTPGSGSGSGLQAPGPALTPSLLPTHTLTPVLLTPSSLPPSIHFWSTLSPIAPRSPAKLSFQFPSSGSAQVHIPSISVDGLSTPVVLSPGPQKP
The following applies: protein: recombinant; tags: N-terminal GST; dsDNA, one strand shown. The essentials:
as §1

A further test deals with T3, GABPA (Homo sapiens, UniProt Q06546 1-454).
T3 sequence: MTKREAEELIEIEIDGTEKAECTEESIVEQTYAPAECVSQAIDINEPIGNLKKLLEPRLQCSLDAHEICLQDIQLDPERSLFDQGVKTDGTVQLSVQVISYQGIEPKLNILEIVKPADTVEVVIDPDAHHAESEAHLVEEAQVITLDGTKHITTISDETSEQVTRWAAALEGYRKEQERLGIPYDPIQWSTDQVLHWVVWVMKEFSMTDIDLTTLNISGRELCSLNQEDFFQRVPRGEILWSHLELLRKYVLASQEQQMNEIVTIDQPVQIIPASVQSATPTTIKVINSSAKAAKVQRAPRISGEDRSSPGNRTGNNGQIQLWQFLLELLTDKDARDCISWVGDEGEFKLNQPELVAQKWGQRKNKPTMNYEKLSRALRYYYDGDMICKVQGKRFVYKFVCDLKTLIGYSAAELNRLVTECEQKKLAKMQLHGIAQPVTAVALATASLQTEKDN
Particulars: protein: recombinant; tags: N-terminal GST; dsDNA, one strand shown. The essentials:
as §1

In the next test the target is T4, ERG (Homo sapiens, UniProt P11308 1-479).
T4 sequence: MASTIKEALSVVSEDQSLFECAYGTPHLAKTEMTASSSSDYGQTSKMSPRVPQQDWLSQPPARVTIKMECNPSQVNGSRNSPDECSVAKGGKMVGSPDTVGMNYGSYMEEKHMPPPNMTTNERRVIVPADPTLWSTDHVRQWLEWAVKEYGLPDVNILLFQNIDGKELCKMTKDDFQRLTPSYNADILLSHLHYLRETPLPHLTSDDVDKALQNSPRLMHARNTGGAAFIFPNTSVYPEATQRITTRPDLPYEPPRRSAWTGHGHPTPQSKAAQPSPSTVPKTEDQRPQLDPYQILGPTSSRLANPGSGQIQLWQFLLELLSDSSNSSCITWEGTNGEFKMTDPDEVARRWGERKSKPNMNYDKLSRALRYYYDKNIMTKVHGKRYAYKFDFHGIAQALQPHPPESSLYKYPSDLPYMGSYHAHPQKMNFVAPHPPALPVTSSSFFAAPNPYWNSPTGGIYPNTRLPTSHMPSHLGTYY
Particulars: protein: recombinant; tags: N-terminal GST; dsDNA, one strand shown. In short, it runs like this:
as §1

In the next test the target is ELF1 (Homo sapiens, UniProt P32519 1-619). Particulars: protein: recombinant; tags: N-terminal GST; dsDNA, one strand shown. The essentials:
as §1

The target in the next test is T5, EHF (Homo sapiens, UniProt Q9NZC4 1-300).
T5 sequence: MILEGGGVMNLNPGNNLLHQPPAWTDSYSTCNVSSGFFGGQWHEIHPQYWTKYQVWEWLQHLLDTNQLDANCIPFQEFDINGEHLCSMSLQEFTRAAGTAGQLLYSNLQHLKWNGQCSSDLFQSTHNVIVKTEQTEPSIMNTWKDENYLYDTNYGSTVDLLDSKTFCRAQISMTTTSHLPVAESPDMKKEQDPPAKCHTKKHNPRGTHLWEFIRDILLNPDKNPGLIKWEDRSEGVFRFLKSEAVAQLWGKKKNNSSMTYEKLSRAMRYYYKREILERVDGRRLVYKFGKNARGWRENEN
The following applies: protein: recombinant; tags: N-terminal GST; dsDNA, one strand shown. In short, it runs like this:
as §1

The next test deals with SPI1 (Homo sapiens, UniProt P17947 1-270). The following applies: protein: recombinant; tags: N-terminal GST; dsDNA, one strand shown. The essentials:
as §1

The next test addresses SPIB (Homo sapiens, UniProt Q01892 1-262). The following applies: protein: recombinant; tags: N-terminal GST; dsDNA, one strand shown. In short, it runs like this:
as §1

The target in the next test is T6, ELK3 (Homo sapiens, UniProt P41970 1-407).
T6 sequence: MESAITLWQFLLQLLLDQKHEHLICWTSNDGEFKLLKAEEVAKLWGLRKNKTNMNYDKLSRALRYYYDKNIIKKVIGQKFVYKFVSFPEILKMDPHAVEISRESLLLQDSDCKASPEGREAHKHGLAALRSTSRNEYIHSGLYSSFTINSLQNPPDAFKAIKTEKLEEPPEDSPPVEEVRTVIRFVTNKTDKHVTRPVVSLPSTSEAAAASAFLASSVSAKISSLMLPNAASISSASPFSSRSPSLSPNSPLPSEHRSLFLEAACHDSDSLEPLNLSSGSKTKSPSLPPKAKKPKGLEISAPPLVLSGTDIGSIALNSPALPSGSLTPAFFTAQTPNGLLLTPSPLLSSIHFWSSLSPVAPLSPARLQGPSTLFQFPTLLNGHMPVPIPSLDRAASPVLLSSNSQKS
The following applies: protein: recombinant; tags: N-terminal GST; dsDNA, one strand shown. The essentials: as §1

The target of a further test is T7, FEV (Homo sapiens, UniProt Q99581 1-238).
T7 sequence: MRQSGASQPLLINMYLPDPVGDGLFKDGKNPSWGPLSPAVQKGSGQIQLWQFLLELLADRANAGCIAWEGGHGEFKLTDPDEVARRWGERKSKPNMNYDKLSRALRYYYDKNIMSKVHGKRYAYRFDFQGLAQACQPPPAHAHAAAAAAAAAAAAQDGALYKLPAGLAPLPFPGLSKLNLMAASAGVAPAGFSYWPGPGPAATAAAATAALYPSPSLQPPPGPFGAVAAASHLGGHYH
The following applies: protein: recombinant; tags: N-terminal GST; dsDNA, one strand shown. The essentials: as §1

The next test deals with ETV5 (Homo sapiens, UniProt P41161 1-510). Particulars: protein: recombinant; tags: N-terminal GST; dsDNA, one strand shown. In short, it runs like this: as §1
A further test deals with HSF1 (Homo sapiens, UniProt Q00613 1-529). Particulars: protein: recombinant; tags: N-terminal GST; chain copies: 3; dsDNA, one strand shown. The essentials: as §1
A further test concerns the target T8, SPIC (Homo sapiens, UniProt Q8N5J4 1-248).
T8 sequence: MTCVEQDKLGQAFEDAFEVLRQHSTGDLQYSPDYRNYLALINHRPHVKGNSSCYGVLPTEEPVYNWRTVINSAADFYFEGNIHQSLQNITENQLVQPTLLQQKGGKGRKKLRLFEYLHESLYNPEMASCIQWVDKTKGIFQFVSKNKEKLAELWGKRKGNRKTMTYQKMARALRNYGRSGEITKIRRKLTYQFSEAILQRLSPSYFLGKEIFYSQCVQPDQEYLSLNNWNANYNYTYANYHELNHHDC
Particulars: protein: recombinant; tags: N-terminal GST; dsDNA, one strand shown. The essentials: as §1

For the next test, the target named is ELF4 (Homo sapiens, UniProt Q99607 1-663). The following applies: protein: recombinant; tags: N-terminal GST; dsDNA, one strand shown. The essentials:
as §1

A further test deals with T9, ELK4 (Homo sapiens, UniProt P28324-2 1-405).
T9 sequence: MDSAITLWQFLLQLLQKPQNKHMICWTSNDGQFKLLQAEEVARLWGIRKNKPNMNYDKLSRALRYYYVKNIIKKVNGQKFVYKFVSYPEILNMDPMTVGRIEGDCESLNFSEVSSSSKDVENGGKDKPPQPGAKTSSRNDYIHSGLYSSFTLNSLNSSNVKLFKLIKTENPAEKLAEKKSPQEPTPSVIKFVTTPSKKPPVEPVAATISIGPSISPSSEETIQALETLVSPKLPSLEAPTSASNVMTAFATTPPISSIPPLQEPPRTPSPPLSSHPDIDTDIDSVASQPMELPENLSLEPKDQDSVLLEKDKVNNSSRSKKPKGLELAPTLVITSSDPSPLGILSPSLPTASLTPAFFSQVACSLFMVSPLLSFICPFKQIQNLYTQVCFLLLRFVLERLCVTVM
The following applies: protein: recombinant; tags: N-terminal GST; dsDNA, one strand shown. The essentials: as §1

Another test has as its target T10, ETV2 (Homo sapiens, UniProt O00321 1-342).
T10 sequence: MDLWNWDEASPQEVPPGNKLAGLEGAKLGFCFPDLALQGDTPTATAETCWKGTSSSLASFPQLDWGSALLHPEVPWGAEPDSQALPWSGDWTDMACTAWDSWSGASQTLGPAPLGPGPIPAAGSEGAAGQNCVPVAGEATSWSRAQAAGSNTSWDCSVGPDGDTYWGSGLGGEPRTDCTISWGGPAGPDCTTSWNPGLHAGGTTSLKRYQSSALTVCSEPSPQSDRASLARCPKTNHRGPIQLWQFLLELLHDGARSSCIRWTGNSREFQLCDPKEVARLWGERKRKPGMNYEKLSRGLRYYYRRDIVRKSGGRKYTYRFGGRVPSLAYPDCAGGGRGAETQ
Particulars: protein: recombinant; tags: N-terminal GST; dsDNA, one strand shown. The essentials: as §1

The target in a further test is T11, ELF3 (Homo sapiens, UniProt P78545 1-371).
T11 sequence: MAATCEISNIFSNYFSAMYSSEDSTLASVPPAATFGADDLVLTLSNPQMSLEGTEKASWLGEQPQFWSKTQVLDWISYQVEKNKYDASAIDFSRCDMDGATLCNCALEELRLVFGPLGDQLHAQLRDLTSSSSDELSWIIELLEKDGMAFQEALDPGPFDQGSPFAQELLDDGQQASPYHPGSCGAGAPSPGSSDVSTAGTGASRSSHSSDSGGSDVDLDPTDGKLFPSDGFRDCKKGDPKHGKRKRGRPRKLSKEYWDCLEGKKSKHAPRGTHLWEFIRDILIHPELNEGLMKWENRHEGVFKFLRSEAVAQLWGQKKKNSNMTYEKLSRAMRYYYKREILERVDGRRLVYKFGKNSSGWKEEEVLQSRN
Particulars: protein: recombinant; tags: N-terminal GST; dsDNA, one strand shown. In short, it runs like this:
as §1

The target in another test is CRX (Homo sapiens, UniProt O43186 1-299). Particulars: protein: recombinant; tags: N-terminal GST; dsDNA, one strand shown. In short, it runs like this:
as §1

For another test, the target named is ETV1 (Homo sapiens, UniProt P50549 1-477). The following applies: protein: recombinant; tags: N-terminal GST; dsDNA, one strand shown. The essentials:
as §1

Chain of ETV5 (P41161 whole entry): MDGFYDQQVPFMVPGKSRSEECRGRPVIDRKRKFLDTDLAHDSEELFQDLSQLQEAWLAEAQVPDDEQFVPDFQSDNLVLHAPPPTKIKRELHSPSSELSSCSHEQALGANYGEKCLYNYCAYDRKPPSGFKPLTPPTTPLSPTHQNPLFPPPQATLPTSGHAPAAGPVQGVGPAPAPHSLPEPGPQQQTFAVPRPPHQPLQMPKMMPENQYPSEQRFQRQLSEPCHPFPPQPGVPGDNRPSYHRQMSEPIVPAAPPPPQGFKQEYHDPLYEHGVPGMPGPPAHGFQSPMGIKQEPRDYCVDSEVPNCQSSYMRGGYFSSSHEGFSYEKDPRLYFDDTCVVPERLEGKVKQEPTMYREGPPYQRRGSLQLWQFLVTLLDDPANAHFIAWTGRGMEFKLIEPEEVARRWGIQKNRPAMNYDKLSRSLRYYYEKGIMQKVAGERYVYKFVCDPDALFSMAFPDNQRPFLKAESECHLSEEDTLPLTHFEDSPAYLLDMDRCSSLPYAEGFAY
Chain of ETV1 (P50549 whole entry): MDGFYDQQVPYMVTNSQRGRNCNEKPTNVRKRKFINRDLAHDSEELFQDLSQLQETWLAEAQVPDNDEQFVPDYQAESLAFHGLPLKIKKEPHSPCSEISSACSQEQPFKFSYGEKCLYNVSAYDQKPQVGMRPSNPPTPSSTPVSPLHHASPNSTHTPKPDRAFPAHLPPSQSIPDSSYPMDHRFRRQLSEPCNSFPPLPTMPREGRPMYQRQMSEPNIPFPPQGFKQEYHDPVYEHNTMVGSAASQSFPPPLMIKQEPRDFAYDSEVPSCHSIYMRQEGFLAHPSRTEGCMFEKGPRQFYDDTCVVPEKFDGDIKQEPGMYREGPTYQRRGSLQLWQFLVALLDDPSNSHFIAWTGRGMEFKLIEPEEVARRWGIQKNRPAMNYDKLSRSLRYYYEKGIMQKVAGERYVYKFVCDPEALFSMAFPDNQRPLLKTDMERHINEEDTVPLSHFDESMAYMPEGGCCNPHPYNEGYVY
Chain of SPIB (Q01892 whole entry): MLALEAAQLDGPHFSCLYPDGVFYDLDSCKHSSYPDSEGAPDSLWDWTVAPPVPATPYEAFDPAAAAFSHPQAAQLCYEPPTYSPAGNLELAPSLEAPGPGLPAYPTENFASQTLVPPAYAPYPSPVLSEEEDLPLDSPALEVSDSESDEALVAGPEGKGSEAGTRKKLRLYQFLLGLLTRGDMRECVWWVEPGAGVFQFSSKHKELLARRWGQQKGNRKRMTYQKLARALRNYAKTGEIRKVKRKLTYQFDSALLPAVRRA
Chain of ELF4 (Q99607 whole entry): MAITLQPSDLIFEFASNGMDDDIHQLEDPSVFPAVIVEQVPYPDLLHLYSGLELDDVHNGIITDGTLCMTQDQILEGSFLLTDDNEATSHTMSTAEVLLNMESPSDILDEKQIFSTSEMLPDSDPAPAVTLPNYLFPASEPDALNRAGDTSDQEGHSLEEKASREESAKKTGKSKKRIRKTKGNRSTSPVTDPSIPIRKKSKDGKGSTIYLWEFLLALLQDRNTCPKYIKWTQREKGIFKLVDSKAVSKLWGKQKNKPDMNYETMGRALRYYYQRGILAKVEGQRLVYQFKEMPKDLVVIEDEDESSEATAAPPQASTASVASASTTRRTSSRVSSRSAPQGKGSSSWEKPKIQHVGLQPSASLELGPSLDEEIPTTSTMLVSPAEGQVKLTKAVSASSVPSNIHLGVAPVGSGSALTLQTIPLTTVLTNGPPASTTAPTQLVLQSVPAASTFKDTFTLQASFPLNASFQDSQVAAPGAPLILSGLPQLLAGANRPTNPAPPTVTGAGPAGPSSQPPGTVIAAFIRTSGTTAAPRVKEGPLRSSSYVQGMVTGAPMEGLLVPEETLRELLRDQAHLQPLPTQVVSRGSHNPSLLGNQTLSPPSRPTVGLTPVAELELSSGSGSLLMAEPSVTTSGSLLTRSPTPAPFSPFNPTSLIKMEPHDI
Chain of HSF1 (Q00613 whole entry): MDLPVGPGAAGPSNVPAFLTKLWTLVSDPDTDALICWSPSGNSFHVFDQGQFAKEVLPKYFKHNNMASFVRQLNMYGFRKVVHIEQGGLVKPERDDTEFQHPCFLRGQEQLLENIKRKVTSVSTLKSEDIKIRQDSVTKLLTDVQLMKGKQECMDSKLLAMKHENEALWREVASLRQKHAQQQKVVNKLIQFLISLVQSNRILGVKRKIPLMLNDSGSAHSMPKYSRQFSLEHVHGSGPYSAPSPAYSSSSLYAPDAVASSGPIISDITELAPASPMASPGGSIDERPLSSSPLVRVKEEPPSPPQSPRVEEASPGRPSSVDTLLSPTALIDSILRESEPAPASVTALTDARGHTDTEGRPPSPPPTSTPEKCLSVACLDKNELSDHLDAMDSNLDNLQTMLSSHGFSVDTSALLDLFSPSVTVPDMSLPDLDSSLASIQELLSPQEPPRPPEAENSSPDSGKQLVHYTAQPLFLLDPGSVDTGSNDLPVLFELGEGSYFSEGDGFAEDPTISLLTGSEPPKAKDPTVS
Chain of CRX (O43186 whole entry): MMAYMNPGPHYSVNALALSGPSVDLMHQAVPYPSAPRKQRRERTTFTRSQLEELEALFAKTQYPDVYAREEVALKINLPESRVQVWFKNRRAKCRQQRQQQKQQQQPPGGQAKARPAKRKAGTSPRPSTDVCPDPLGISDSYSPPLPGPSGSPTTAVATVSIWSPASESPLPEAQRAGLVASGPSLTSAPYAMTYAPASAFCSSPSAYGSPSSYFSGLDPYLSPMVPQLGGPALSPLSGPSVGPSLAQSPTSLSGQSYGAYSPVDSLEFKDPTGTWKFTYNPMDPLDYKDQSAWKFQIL
Chain of ELF1 (P32519 whole entry): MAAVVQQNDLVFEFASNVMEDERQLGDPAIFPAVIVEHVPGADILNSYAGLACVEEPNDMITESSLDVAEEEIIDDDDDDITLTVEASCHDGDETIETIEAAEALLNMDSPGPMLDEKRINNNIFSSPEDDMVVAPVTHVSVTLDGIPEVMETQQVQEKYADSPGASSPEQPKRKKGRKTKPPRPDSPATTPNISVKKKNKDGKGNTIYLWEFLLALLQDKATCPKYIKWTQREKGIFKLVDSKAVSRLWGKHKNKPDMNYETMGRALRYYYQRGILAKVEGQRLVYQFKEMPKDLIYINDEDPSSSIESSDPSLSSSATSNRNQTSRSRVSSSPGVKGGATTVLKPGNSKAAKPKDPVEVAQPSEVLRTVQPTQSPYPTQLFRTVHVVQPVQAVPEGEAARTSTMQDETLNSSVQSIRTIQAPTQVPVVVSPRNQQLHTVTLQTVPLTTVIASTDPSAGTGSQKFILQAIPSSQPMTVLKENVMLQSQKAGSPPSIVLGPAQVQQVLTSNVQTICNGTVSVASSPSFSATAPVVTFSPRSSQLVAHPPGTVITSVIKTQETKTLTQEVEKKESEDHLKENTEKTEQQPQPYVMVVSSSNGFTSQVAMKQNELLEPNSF

Turning to TTCTAA, the binding signal is 1.28 fold enrichment (6-mer frequency, TF over GST control) with FLI1; 1.23 fold enrichment (6-mer frequency, TF over GST control) with ELK1; 1.2 fold enrichment (6-mer frequency, TF over GST control) in the test with GABPA; 1.25 fold enrichment (6-mer frequency, TF over GST control) in the test with ERG; 1.23 fold enrichment (6-mer frequency, TF over GST control) with ELF1; 1.22 fold enrichment (6-mer frequency, TF over GST control) in the test with EHF. For the same sequence, the binding signal with SPI1 was 1.14 fold enrichment (6-mer frequency, TF over GST control); with SPIB, 1.17 fold enrichment (6-mer frequency, TF over GST control); with ELK3, 1.08 fold enrichment (6-mer frequency, TF over GST control); in the test with FEV it was 1.18 fold enrichment (6-mer frequency, TF over GST control); in the test with ETV5, 1.22 fold enrichment (6-mer frequency, TF over GST control); with HSF1 it was 1.83 fold enrichment (6-mer frequency, TF over GST control). The binding signal with SPIC was 1.13 fold enrichment (6-mer frequency, TF over GST control); with ELF4 it was 1.23 fold enrichment (6-mer frequency, TF over GST control); in the test with ELK4, 1.22 fold enrichment (6-mer frequency, TF over GST control); in the test with ETV2, 1.26 fold enrichment (6-mer frequency, TF over GST control); in the test with ELF3 it was 1.04 fold enrichment (6-mer frequency, TF over GST control); with CRX, 1.84 fold enrichment (6-mer frequency, TF over GST control). Moreover, in the test with ETV1, the binding signal is 1.21 fold enrichment (6-mer frequency, TF over GST control).
